Inconclusive results are not listed. Entries that show only a call come without a potency. Values without a mark were called inactive. Activity calls are given as the source filed them. Calls come from the whole dose curve; as a rule, active = well fitted cell-killing curve with a large enough effect in the repeat runs; inconclusive = weak or mixed curves, or effect the other way; inactive = flat fitted curve, though single readings scatter.
Note: nearly all actives have a fitted effect of over 50% in size.

The nature of the first experiment: qHTS RealTime-Glo MT Cell Viability Assay in HEK293 cells - 24 hour (AID 1224886). For activity change, negative = cytotoxicity: top concentration of the series differs between compounds. Note: potency is the fitted concentration of half-maximal effect. The following applies: RealTime-Glo luminescence; series mostly up to 76.8 µM. In short, it runs like this:
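Homogeneous bioluminescent viability format in HEK293 cells (600 cells/well). Following 5 h at 37 C/5% CO2, 23 nL compound was pintooled; the signal was measured repeatedly during 40 h incubation.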
`CN1CCC(=C2c3ccccc3Sc3ccccc32)CC1`: the Potency result is “inactive”.
Still for that read-out and setting: the result for `C=C1[C@H]2CC[C@@H]3[C@H]2C(C)(C)CCC[C@]13C` reads “inactive”; that for `CN1C[C@H]2c3ccccc3Oc3ccc(Cl)cc3[C@@H]2C1`, “inactive”; that for `O=CC1CC=CCC1` (stereo not drawn), “inactive”.
Take `CC(CSC(=O)c1ccccc1)C(=O)N1C[C@@H](Sc2ccccc2)C[C@H]1C(=O)O` (stereo partly drawn): the activity change, negative = cytotoxicity is -5.81% [at 15.8 µM].
As for `C=CCOc1ccccc1OCC(O)CNC(C)C` (stereo not drawn), the Potency result is “inactive”.
Regarding `C#CCN(C)CCCOc1ccc(Cl)cc1Cl`, the Potency entry was “inactive”.
Still for that read-out and setting: the result for `CCCCCCCCCCCc1ccccc1` reads “inactive”; that for `C[C@@H]1C[C@H]2O[C@@]3(O[C@@H]2C(C)(C)O)[C@H](O)[C@@]2(C)[C@@H]4CC[C@H]5C(C)(C)[C@@H](O[C@@H]6OC[C@@H](O)[C@H](O)[C@H]6O)CC[C@@]56C[C@@]46CC[C@]2(C)[C@@H]13`, “inactive”.
The same measure, in the same setting: the result for `COCCCN1CCC(NC(=O)c2cc(Cl)c(N)c3c2OCC3)CC1` reads “inactive”.
Same read-out and setting: the result for `CC(=O)[O][Al][O]C(C)=O` reads “inactive”; that for `c1ccc(CNCCNCc2ccccc2)cc1`, “inactive”; that for `CC1CCC(=O)C1=O` (stereo not drawn), “inactive”.
As to `O=S(c1cc(Cl)cc(Cl)c1O)c1cc(Cl)cc(Cl)c1O`, the Potency entry is “inactive”.
Turning to `O=C(O)C1(C(=O)Nc2ccc(Cl)cc2Cl)CC1`, the Potency result is “inactive”.
Regarding `CCC(CC)Nc1ccc(C)c(C)c1`, the Potency entry was “inactive”.
`Nc1ccc([N+](=O)[O-])c(C(F)(F)F)c1`: the Potency entry was “inactive”.
With `CCOC(=O)C(=O)CCc1ccccc1`, the Potency result was “inactive”.
Same read-out and setting: the result for `CC(C)(C)Cl` reads “inactive”; that for `O=C(O)C1(C(=O)O)CCC1.[NH2-].[NH2-].[Pt+2]`, “inactive”.
Same read-out and setting: the result for `CCCCCCCCO[C@@H]1O[C@H](CO)[C@@H](O)[C@H](O)[C@H]1O` reads “inactive”; that for `Nc1ccccc1S(=O)(=O)c1ccccc1`, “inactive”; that for `CCCCC(CC)COC(=O)CCCCCCCCC(=O)OCC(CC)CCCC` (stereo not drawn), “inactive”.
For `Nc1ccc(S(=O)(=O)Nc2ccccc2)cc1`, the Potency entry was “inactive”.
On the same count and under the same terms, the result for `Cc1oc(-c2ccccc2)nc1CCOc1cccc2c1ccn2CCC(=O)O` reads “inactive”.
As to `O=C(NCCO[N+](=O)[O-])c1cccnc1`, the Potency result was “inactive”.
Still for that read-out and setting: then `CCCC(=O)Nc1ccc(O)c(C(C)=O)c1`, with “inactive”; and `CCOc1ccc(N=Nc2ccc(/C=C/c3ccc(N=Nc4ccc(OCC)cc4)cc3S(=O)(=O)O)c(S(=O)(=O)O)c2)cc1`, with “inactive”.
`O=[N+]([O-])c1cccc(S(=O)(=O)O)c1`: the Potency was 22.2 µM (active).
On the same count and under the same terms, the result for `COc1ccc(C)cc1[N+](=O)[O-]` reads “inactive”; that for `CC(C)OC(=O)C(C)N(C(=O)c1ccccc1)c1ccc(F)c(Cl)c1` (stereo not drawn), “inactive”; that for `O=C(O)c1ccco1`, “inactive”.
The same measure, in the same setting: then `CN(C)CCN(Cc1ccsc1)c1ccccn1`, with “inactive”; and `CCO[Si](CCCCl)(OCC)OCC`, with “inactive”; and `O=C(O)C(S)C(S)C(=O)O` (stereo not drawn), with “inactive”.

Another experiment is described as follows: qHTS RealTime-Glo MT Cell Viability Assay in HEK293 cells - 8 hour (AID 1224887). Note: top concentration of the series differs between compounds. The conditions noted are these: RealTime-Glo luminescence; series mostly up to 76.8 µM. In short, it runs like this: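 HEK293 + NanoLuc + prosubstrate, 600 cells/well; 5 h, 37 C/5% CO2; compound 23 nL in DMSO by pintool; 37 C; luminescence read at 0, 8, 16, 24, 32 and 40 h time points.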
Regarding `CN1CCC(=C2c3ccccc3Sc3ccccc32)CC1`, the Potency result is “inactive”.
`C=C1[C@H]2CC[C@@H]3[C@H]2C(C)(C)CCC[C@]13C`: the Potency entry was “inactive”.
`CN1C[C@H]2c3ccccc3Oc3ccc(Cl)cc3[C@@H]2C1`: the Potency result is “inactive”.
The same measure, in the same setting: the result for `O=CC1CC=CCC1` (stereo not drawn) reads “inactive”.
Consider `CC(CSC(=O)c1ccccc1)C(=O)N1C[C@@H](Sc2ccccc2)C[C@H]1C(=O)O` (stereo partly drawn), for which the activity change, negative = cytotoxicity was -4.84% [at 15.8 µM].
As to `C=CCOc1ccccc1OCC(O)CNC(C)C` (stereo not drawn), the Potency result is “inactive”.
With `CCCCCCCCCCCc1ccccc1`, the Potency result was “inactive”.
The same measure, in the same setting: then `C[C@@H]1C[C@H]2O[C@@]3(O[C@@H]2C(C)(C)O)[C@H](O)[C@@]2(C)[C@@H]4CC[C@H]5C(C)(C)[C@@H](O[C@@H]6OC[C@@H](O)[C@H](O)[C@H]6O)CC[C@@]56C[C@@]46CC[C@]2(C)[C@@H]13`, with “inactive”; and `COCCCN1CCC(NC(=O)c2cc(Cl)c(N)c3c2OCC3)CC1`, with “inactive”; and `CC(=O)[O][Al][O]C(C)=O`, with “inactive”.
For `c1ccc(CNCCNCc2ccccc2)cc1`, the Potency result was “inactive”.
For the compound `CC1CCC(=O)C1=O` (stereo not drawn), the Potency entry was “inactive”.
As to `O=S(c1cc(Cl)cc(Cl)c1O)c1cc(Cl)cc(Cl)c1O`, the Potency entry was “inactive”.
For `O=C(O)C1(C(=O)Nc2ccc(Cl)cc2Cl)CC1`, the Potency result was “inactive”.
Consider `CCC(CC)Nc1ccc(C)c(C)c1`, for which the Potency result was “inactive”.
Same read-out and setting: then `Nc1ccc([N+](=O)[O-])c(C(F)(F)F)c1`, with “inactive”.
Still for that read-out and setting: then `CCOC(=O)C(=O)CCc1ccccc1`, with “inactive”; and `CC(C)(C)Cl`, with “inactive”; and `O=C(O)C1(C(=O)O)CCC1.[NH2-].[NH2-].[Pt+2]`, with “inactive”.
`CCCCCCCCO[C@@H]1O[C@H](CO)[C@@H](O)[C@H](O)[C@H]1O`: the Potency entry is “inactive”.
In the case of `Nc1ccccc1S(=O)(=O)c1ccccc1`, the Potency result was “inactive”.
The same measure, in the same setting: then `CCCCC(CC)COC(=O)CCCCCCCCC(=O)OCC(CC)CCCC` (stereo not drawn), with “inactive”.
Still for that read-out and setting: then `Nc1ccc(S(=O)(=O)Nc2ccccc2)cc1`, with “inactive”; and `Cc1oc(-c2ccccc2)nc1CCOc1cccc2c1ccn2CCC(=O)O`, with “inactive”.
In the case of `O=C(NCCO[N+](=O)[O-])c1cccnc1`, the Potency entry was “inactive”.
Same read-out and setting: then `CCCC(=O)Nc1ccc(O)c(C(C)=O)c1`, with “inactive”; and `CCOc1ccc(N=Nc2ccc(/C=C/c3ccc(N=Nc4ccc(OCC)cc4)cc3S(=O)(=O)O)c(S(=O)(=O)O)c2)cc1`, with “inactive”.
Still for that read-out and setting: then `COc1ccc(C)cc1[N+](=O)[O-]`, with “inactive”; and `CC(C)OC(=O)C(C)N(C(=O)c1ccccc1)c1ccc(F)c(Cl)c1` (stereo not drawn), with “inactive”.
Still for that read-out and setting: then `O=C(O)c1ccco1`, with “inactive”; and `CN(C)CCN(Cc1ccsc1)c1ccccn1`, with “inactive”.
As for `CCO[Si](CCCCl)(OCC)OCC`, the Potency entry was “inactive”.
On to `O=C(O)C(S)C(S)C(=O)O` (stereo not drawn), for which the Potency result is “inactive”.

Values taken from PubChem BioAssay (Tox21).
